Source: PubChem BioAssay
Several values for one entry are separate records, joined by “and”; a condition that tells them apart may be missing. Identical values can stand only once. Activity calls are given as the source filed them. Unless noted, no rule for the calls is given here.

Experiments:
[1] = test system: Hepatitis C virus NS3 helicase; assay: blockers of NS3h binding to ssDNA – biochemical, fluorescence polarization, LOPAC1280 library, primary screen (AID 687035; in the data active = inhibition above about 37%); settings: Purified HCV NS3 helicase, Cy5-dT15 ssDNA binding fluorescence polarization; stronger effect = higher value; concentration not given here
[2] = compounds altering Cy5-DNA-NS3h complex signal – biochemical, LOPAC1280, artefact control for HCV NS3 helicase inhibitor project (AID 687037); settings: Cy5-DNA-NS3h complex fluorescence interference counterscreen
[3] = test system: Aerobactin synthetase IucA (Klebsiella pneumoniae); assay: inhibition of K. pneumoniae IucA enzyme – biochemical, Tocris library, absorbance (AID 1345561); settings: purified IucA enzyme assay, absorbance (OD) read-out; stronger effect = lower value;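 tested at 8 µM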;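 also: 100% = enzyme without compound and 0% = no enzyme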
[4] = viability loss with induced miR-34 in A549 – imaging, A549 dox-inducible miR-34, nuclei and caspase counts, primary screen (AID 1347080;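 active = compounds whose cell count with miR-34 switched on is under 0.7 times the count with it off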); settings: A549 miR-34 inducible, Hoechst nuclei count, 48 h
[5] = blockers of cellular phospholipid synthesis – cell-based, LOPAC library, screen 4, primary screen (AID 1347384); settings: animal cells, phospholipid biosynthesis inhibition screen; at 10 µM
[6] = galactose survival enhancers in mitochondrial complex I cybrids – cell-based, galactose medium, ATP luminescence, primary screen (AID 1645843;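 active = z-score of at least 1.8 in each of two replicates, scored against plate mean and spread of sample wells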;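 also: positive z means more ATP and so rescue of galactose-driven cybrid death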); settings: complex I mutant cybrid cells, 72 h, stronger effect = higher value
[7] = compounds altering circadian rhythm period length – cell-based, LOPAC library, luminescence reporter (AID 2774); settings: circadian reporter cells, at 7 µM, actives lie on both sides;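 also: values are relative to mean of DMSO wells on each plate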
[8] = compounds altering viability of human ES cells (AID 493140); settings: human embryonic stem cell survival screen; stronger effect = higher value;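 also: cells exposed to compounds for four days before counting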
[9] = chitosan synthesis blockers in C. neoformans – flow cytometry, Cibacron Brilliant Red staining (AID 1347148); settings: Cryptococcus neoformans chitosan, stronger effect = lower value; at 10 µM unless noted;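 also: compound exposure lasted three days at 37 degrees C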
[10] = P. berghei load reduction in hepatocytes – cell-based, HepG2, luciferase luminescence, HepG2 viability, primary screen (AID 624349; in the data active = parasite load remaining mostly below about 12%, no sharp cut-off; inactive = mostly above about 10%;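 also: 100% = mean of DMSO negative control wells on the same plate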); settings: P. berghei liver stage in HepG2, luciferase luminescence, concentration not given here; parasite load remaining: stronger effect = lower value; viability: measured here: HepG2 viability without parasites
[11] = MELAS cybrid and Rieske KO viability enhancers – cell-based, MELAS cybrids, Rieske KO mouse fibroblasts, CellTiter-Glo, primary screen (AID 1508586;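 active = mean z-score across replicates of 1.96 or higher in either the MELAS or the Rieske mutant cell line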;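 also: z relative to plate mean and SD of compound and empty wells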); settings: low glucose
[12] = growth inhibition, single agent or in combination, cell-based, chromothripsis tumors, cisplatin or BGB combos (AID 1671449; in the data active = inhibition above about 80%;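 also: cells exposed for 96 hours; 0% = vehicle DMSO and 100% = killing by high DMSO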); settings: LFS_MB_P medulloblastoma cells
[13] = growth inhibition, single agent and combos, cell-based, chromothripsis tumors, cisplatin or BGB combos (AID 1671450; in the data active = inhibition above about 80%;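 also: cells exposed to compound for four days; 0% = vehicle DMSO and 100% = cell killing by high DMSO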); settings: HDN33 neuroblastoma cells, stronger effect = higher value
[14] = growth inhibition, single agents and combos, ICB984, cell-based, cisplatin or BGB combos, synergistic combos for chromothripsis tumors (AID 1671451); settings: ICB984 medulloblastoma cells, drug combinations, stronger effect = higher value;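 also: cells exposed for 96 hours before readout; 0% = vehicle DMSO and 100% = killing by high DMSO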
[15] = growth inhibition, single agents and combos, HTB85, cell-based, BGB or cisplatin IC20 combos, synergistic combos for chromothripsis tumors (AID 1671453; in the data active = inhibition above about 80%;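 also: cells exposed for 96 hours before readout; 0% = vehicle DMSO and 100% = high DMSO killing control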); settings: HTB85 osteosarcoma cells, drug combinations, stronger effect = higher value
[16] = growth inhibition, MDA-MB-436, cell-based, BGB or cisplatin combos, synergistic combos for chromothripsis tumors (AID 1671458); settings: MDA-MB-436 breast carcinoma growth inhibition, drug combinations, stronger effect = higher value;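 also: cells exposed for 96 hours; 0% = vehicle DMSO and 100% = killing by high DMSO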
[17] = BT084 cell growth, single and combined drugs, ICGC_MB145, cisplatin and BGB IC40 combos (AID 1671461; in the data active = inhibition above about 80%;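 also: cells exposed to drugs for 96 hours; 0% = vehicle DMSO and 100% = high DMSO full killing control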); settings: BT084 medulloblastoma cells, drug combinations, stronger effect = higher value
[18] = RCMB18 cell growth, single agent and combined, cisplatin and BGB IC40 combos (AID 1671462; in the data active = inhibition above about 80%;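 also: cells exposed to compound for four days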); settings: RCMB18 medulloblastoma cells, stronger effect = higher value
[19] = stronger effect = lower value, cell number ratio, induced over uninduced
[20] = measured here: relative caspase fold change +Dox/-Dox
[21] = measured here: total cells with miR-34 induction, stronger effect = lower value
[22] = measured here: total cells without miR-34 induction
[23] = MELAS cybrid survival, CellTiter-Glo 48 h, stronger effect = higher value
[24] = Rieske KO mouse fibroblast survival, CellTiter-Glo 72 h

## O=C1NC(=O)c2cc(Nc3ccccc3)c(Nc3ccccc3)cc21
[1]
  inhibition: 0% (inactive)
[2]
  fluorescence ratio (interference): 1 (inactive)
[3]
  remaining activity: 123% (inactive)
[4]; [19]
  fold change: 1.14 (inactive) and 0.996 (inactive)
[4]; [20]
  fold change: 1.65 and 1.45
[4]; [21]
  cell count: 3180 and 3240
[4]; [22]
  cell count: 2790 and 3260
[5]
  outcome: inactive
[6]
  z-score: -1.08 (inactive) and -0.55 (inactive)

## c1ccc(C(NCc2cccnc2)(c2ccccc2)c2ccccc2)cc1
[1]
  inhibition: 0% (inactive)
[2]
  fluorescence ratio (interference): 1 (inactive)
[3]
  remaining activity: 95% (inactive)
[4]; [19]
  fold change: 1.09 (inactive) and 0.901 (inactive)
[4]; [20]
  fold change: 1.48 and 1.53
[4]; [21]
  cell count: 7080 and 6130
[4]; [22]
  cell count: 6480 and 6800
[5]
  outcome: inactive
[6]
  z-score: -1.03 (inactive) and -0.695 (inactive)

## Cn1cnc2c(NCc3ccccc3)nc(NCCO)nc21
[7]
  period change: 0.235 h (inactive)
[8]
  survival: 92.8 (inactive)
[1]
  inhibition: -2% (inactive)
[2]
  fluorescence ratio (interference): 0.9 (inactive)
[3]
  remaining activity: 120% (inactive)
[9]
  fold fluorescence: 4.59 [at 167.6 µM] (inactive)
[5]
  outcome: inactive
[6]
  z-score: 0.355 (inactive) and 0.005 (inactive)

## Cc1cccc(/C=C/c2ccccc2)n1
[7]
  period change: 0.01 h (inactive)
[1]
  inhibition: 0% (inactive)
[2]
  fluorescence ratio (interference): 1 (inactive)
[3]
  remaining activity: 108% (inactive)
[4]; [19]
  fold change: 0.995 (inactive) and 0.915 (inactive)
[4]; [20]
  fold change: 1.79 and 0.591
[4]; [21]
  cell count: 9190 and 8490
[4]; [22]
  cell count: 9240 and 9280
[5]
  outcome: inactive
[6]
  z-score: 1.12 (inactive) and 0.09 (inactive)

## COc1ccc(CCCOC(Cn2ccnc2)c2ccc(OC)cc2)cc1 (stereo not given)
[3]
  remaining activity: 113% (inactive)
[4]; [19]
  fold change: 1.01 (inactive) and 1.05 (inactive)
[4]; [20]
  fold change: 1.53 and 0.475 and 0.778
[4]; [21]
  cell count: 1590 and 4390 and 2690
[4]; [22]
  cell count: 1570 and 4170 and 2650
[6]
  z-score: -0.775 (inactive)

## Brc1c(Br)c(Br)c2n[nH]nc2c1Br
[10]
  parasite load remaining: 65.4% (inactive)
  viability: 173%
[1]
  inhibition: -6% (inactive)
[2]
  fluorescence ratio (interference): 1 (inactive)
[3]
  remaining activity: 108% (inactive)
[4]; [19]
  fold change: 1.03 (inactive) and 1.02 (inactive)
[4]; [20]
  fold change: 1.41 and 1.13
[4]; [21]
  cell count: 10300 and 7940
[4]; [22]
  cell count: 9970 and 7790
[5]
  outcome: inactive
[6]
  z-score: -0.92 (inactive) and -0.58 (inactive)

## c1ccc(C(NCCNC(c2ccccc2)c2ccccc2)c2ccccc2)cc1
[1]
  inhibition: -4% (inactive)
[2]
  fluorescence ratio (interference): 1 (inactive)
[3]
  remaining activity: 112% (inactive)
[4]; [19]
  fold change: 0.972 (inactive) and 0.853 (inactive)
[4]; [20]
  fold change: 0.809 and 1.79
[4]; [21]
  cell count: 5830 and 5710
[4]; [22]
  cell count: 5990 and 6700
[5]
  outcome: inactive
[6]
  z-score: -1.29 (inactive) and -0.705 (inactive)

## O=C(Nc1ccncc1)c1cc([N+](=O)[O-])ccc1Cl
[1]
  inhibition: 0% (inactive)
[2]
  fluorescence ratio (interference): 1 (inactive)
[3]
  remaining activity: 127% (inactive)
[5]
  outcome: inactive
[11]; [23]
  z-score: 0.0073 (inactive)
[11]; [24]
  z-score: -0.438
[6]
  z-score: -1.12 (inactive) and -0.63 (inactive)
[12]; at 0.5 µM, stronger effect = higher value
  inhibition: -6.15% (inactive)
[12]; measured here: combination with BGB IC20, at 0.005 µM
  inhibition: -50.3%
[12]; measured here: combination with BGB IC40, at 0.005 µM
  inhibition: -79.8%
[12]; measured here: combination with BGB IC40, at 0.05 µM
  inhibition: -56.1%
[12]; measured here: combination with cisplatin, at 0.5 µM, stronger effect = higher value
  inhibition: -30.4%
[12]; measured here: combination with cisplatin, at 5 µM, stronger effect = higher value
  inhibition: -22.9%
[13]; BGB combo, at 5 µM
  inhibition: -13.6%
[13]; at 0.5 µM
  inhibition: 1.6% (inactive)
[13]; cisplatin combo, at 5 µM
  inhibition: 3.19%
[13]; measured here: with BGB IC20 combination, at 0.5 µM
  inhibition: -13.6%
[13]; measured here: with cisplatin IC20 combination, at 0.5 µM
  inhibition: 24.4%
[13]; single agent, at 5 µM
  inhibition: -14.1%
[14]; BGB IC20 combo, at 0.005 µM
  inhibition: -18%
[14]; BGB IC40 combo, at 0.005 µM
  inhibition: -35.6%
[14]; BGB IC40 combo, at 0.05 µM
  inhibition: 0.746%
[14]; at 0.5 µM
  inhibition: -34.7% (inactive)
[14]; cisplatin combo, at 0.05 µM
  inhibition: -4.27%
[14]; cisplatin combo, at 0.5 µM
  inhibition: -45.9%
[14]; cisplatin combo, at 5 µM
  inhibition: -23.5%
[14]; measured here: 5 uM single agent, at 5 µM
  inhibition: -11.4%
[15]; at 0.5 µM
  inhibition: -15.1% (inactive)
[15]; measured here: with BGB IC20, at 0.5 µM
  inhibition: -10.2%
[15]; measured here: with BGB IC20, at 5 µM
  inhibition: 1.89%
[15]; measured here: with cisplatin IC20, at 0.5 µM
  inhibition: -20.9%
[15]; measured here: with cisplatin IC20, at 5 µM
  inhibition: -16.5%
[15]; single agent, at 5 µM
  inhibition: -8.5%
[16]; at 0.5 µM
  inhibition: -25.3% (inactive)
[16]; measured here: BGB combination, at 0.5 µM
  inhibition: -15.4%
[16]; measured here: BGB combination, at 5 µM
  inhibition: -30%
[16]; measured here: cisplatin combination, at 0.5 µM
  inhibition: -47.1%
[16]; measured here: cisplatin combination, at 5 µM
  inhibition: -23.8%
[17]; at 0.5 µM
  inhibition: -26.5% (inactive)
[17]; cisplatin combination, at 0.5 µM
  inhibition: -23.3%
[17]; cisplatin combination, at 5 µM
  inhibition: -134%
[17]; measured here: BGB IC40 combination 0.05 uM, at 0.05 µM
  inhibition: -33.5%
[17]; single agent, at 5 µM
  inhibition: 23.7%
[18]; at 0.5 µM
  inhibition: -25.9% (inactive)
[18]; cisplatin combo, at 5 µM
  inhibition: 23.7%
[18]; measured here: BGB IC40 combination, at 0.05 µM
  inhibition: -24.6%
[18]; measured here: combination with cisplatin, at 0.5 µM
  inhibition: -52.5%
[18]; single agent, at 5 µM
  inhibition: -3.16%

## Oc1cc2c(cc1O)CN(C(=S)NCCc1ccc(Cl)cc1)CCC2
[7]
  period change: 0.035 h (inactive)
[1]
  inhibition: 0% (inactive)
[2]
  fluorescence ratio (interference): 1 (inactive)
[3]
  remaining activity: 72.4% (inactive)
[9]
  fold fluorescence: 5.63 [at 132.7 µM] (inactive)
[5]
  outcome: inactive
[6]
  z-score: -0.99 (inactive) and -1.23 (inactive)

## Cc1ccc(C(=O)Cn2c3c(sc2=N)CCCC3)cc1
[3]
  remaining activity: 107% (inactive)
[9]
  fold fluorescence: 5.78 [at 174.6 µM] (inactive)
[11]; [23]
  z-score: 1.05 (inactive)
[11]; [24]
  z-score: -0.573
[6]
  z-score: -0.225 (inactive)

## CCCCCCCCCCC(C)(C)C(=O)Nc1c(OC)cc(OC)cc1OC
[1]
  inhibition: -1% (inactive)
[2]
  fluorescence ratio (interference): 1 (inactive)
[3]
  remaining activity: 89.7% (inactive)
[4]; [19]
  fold change: 1.03 (inactive) and 0.876 (inactive)
[4]; [20]
  fold change: 2.03 and 1.56
[4]; [21]
  cell count: 8990 and 6930
[4]; [22]
  cell count: 8710 and 7910
[5]
  outcome: inactive
[6]
  z-score: -1.29 (inactive) and -0.7 (inactive)

## CC1(C)CCC(C)(C)c2cc(C(=O)Nc3ccc(C(=O)O)cc3)ccc21
[8]
  survival: 83.8 (inactive)
[4]; [21]
  cell count: 5520 and 7570
[4]; [22]
  cell count: 5900 and 8080
[6]
  z-score: 1.25 (inactive)
